Experimental data published in paper PMC12670160, “A drug-repurposing screen of FDA- and EMA-approved drugs identifies two NF-κB inhibitors active against eumycetoma” (Journal of Antimicrobial Chemotherapy, 2025).
Where a name gives a salt, the structure may show the parent alone. Read-outs that look alike come from different tables or passages of the source. In all, about 5,300 compounds went through this assay and about 130 (2.5%) showed an effect of 50% or more. The list comes from a sample in which strong results are over-represented; it also holds similar structures and randomly drawn compounds.

Test system: M. mycetomatis strain mm55
Conditions: primary screen, metabolic activity vs growth control, 96 h, 2 µM, inhibitor

Row | Compound | % viability | % viability (Madurella mycetomatis metabolic activity at 2µM (%))
1 | Cc1cc(NC(=O)C2C(=O)c3ccccc3S(=O)(=O)N2C)no1 (centres unmarked) [ONC0002885, isoxicam] | 123.7% | –
2 | C=CC1=C(C)c2cc3[nH]c(cc4nc(cc5[nH]c(cc1n2)c(C)c5CCC(=O)O)C(CCC(=O)OC)=C4C)[C@@]1(C)C3=CC=C(C(=O)OC)[C@H]1C(=O)OC [ONC0001491, verteporfin] | 55.47% | –
3 | C[n+]1cccc(C(=O)O)c1 [ONC0003448, trigonellinehcl] | 47.48% | –
4 | O=C(O)c1ccc[n+]([O-])c1 [ONC0005291, oxiniacic acid] | 104% | –
5 | CC1(C)OC2(C)C(O)CC1CC2O (stereo not drawn) [ONC0003817, epomediol] | 42.26% | –
6 | CCOc1cc(C(C)(C)C)ccc1C1=NC(C)(c2ccc(Cl)cc2)C(C)(c2ccc(Cl)cc2)N1C(=O)N1CCN(CCCS(C)(=O)=O)CC1 (centres unmarked) [ONC0004446, rg7112 ro5045337] | 112.9% | –
7 | COc1cc2c(c(OC)c1OC)-c1c(cc3c(c1OC)OCO3)C[C@H](C)[C@@H](C)C2 [ONC0005204, schisandrin b] | 87.3% | –
8 | O=C(Nc1ccc(C(O)(C(F)(F)F)C(F)(F)F)cc1)c1ccc(C(F)(F)F)cc1 [ONC0000412, sr1078] | 46.34% | –
9 | CN1C(=O)C(Cc2c[nH]c3ccccc23)NC1=S (centres unmarked) [ONC0003684, necrostatin1] | 40.84% | –
10 | COC1/C=C/OC2(C)Oc3c(C)c(O)c4c(O)c(c(/C=N/N=C/N5CCCCC5)c(O)c4c3C2=O)NC(=O)/C(C)=C\C=C\C(C)C(O)C(C)C(O)C(C)C(OC(C)=O)C1C (centres unmarked) [ONC0003798, fce22250] | 33.52% | –
11 | CCCCCCCCCCCCCCOC(=O)c1cccnc1 [ONC0003671, tetradecyl nicotinate] | 79.3% | –
12 | O=C(NCc1cccc(O)c1)Nc1nc(-c2ccncc2)cs1 [ONC0002554, srpin340] | – | 81.94%
13 | O=C(O)Cc1ccc(OCc2ccccc2)c(Cl)c1 [ONC0002166, benzofenac] | 78.33% | –
14 | FC(F)(F)c1ccc(CNc2ccc(Cc3c[nH]c4ncccc34)cn2)cc1 [ONC0002656, plx647] | 82.24% | –
15 | CC(C)(C)c1cc(/C=C(\C#N)C(N)=S)cc(C(C)(C)C)c1O [ONC0005258, tyrphostin ag 879 ag 879] | 127.6% | –
16 | N[C@H](CSC(c1ccccc1)(c1ccccc1)c1ccccc1)C(=O)O [ONC0001742, strityllcysteine] | 48.39% | –
17 | O=C(O)Cc1ccc2c(c1)C(=O)c1ccccc1CO2 [ONC0003681, isoxepac] | 47.44% | –
18 | CCCCCCCCCCCCCC[C@@H](O)[C@@H](O)[C@@H](N)CO [ONC0003465, phytosphingosine] | 45.49% | –
19 | O=C(O)c1ccccc1 [ONC0003100, benzoic acid] | 90.48% | –
20 | N=C(N)c1ccc(OCCCCCOc2ccc(C(=N)N)cc2)cc1 [ONC0003359, pentamidine isethionate] | 71.33% | –
21 | O[C@H]([C@H](O)[C@@H]1CO1)[C@H]1CO1 [ONC0001201, val083] | 107% | –
22 | N=C(N)c1ccc(-c2ccc(-c3ccc(C(=N)N)cc3)o2)cc1 [ONC0003070, furamidine] | 108.4% | –

Row | Compound | % viability | % viability (Madurella mycetomatis metabolic activity at 2µM (%))
23 | CC/C(=C(\c1ccc(O)cc1)c1ccc(OCCNC)cc1)c1ccccc1 [ONC0004522, endoxifen hcl] | 48.7% | –
24 | FC(F)(F)c1ccccc1-n1ccnc1 [ONC0000025, trim] | 101% | –
25 | CN(C)c1ccc2c(c1)Sc1cc(N(C)C)ccc1N2.CS(=O)(=O)O [ONC0001830, leucomethylene blue mesylate] | 74.38% | –
26 | Cc1ccc(OC[C@@H](O)[C@H](C)NC(C)C)c2c1CCC2 [ONC0001929, ici118551] | 52.35% | –
27 | CC(C)C(=O)SCCCCC[C@H](NC(=O)OC(C)(C)C)C(=O)NC12CC3CC(CC(C3)C1)C2 [ONC0002528, tcshdac620b] | 72.9% | –
28 | CN1CCOC(c2ccccc2)c2ccccc2C1 (centres unmarked) [ONC0000697, nefopam] | 116% | –
29 | OC[C@H]1OC(O)C[C@@H](O)[C@@H]1O (mixture of isomers) [ONC0003476, 2deoxyglucose] | 78.39% | –
30 | CC(C)(N)CC12CC3CC(CC(C3)C1)C2 [ONC0004056, somantadine] | 120.7% | –
31 | O=C(CCCS)NC1CCN(C(=O)COc2ccc(Cl)cc2Cl)CC1 [ONC0005166, krasg12c inhibitor 6] | 98.75% | –
32 | Cn1c(Nc2ccc(C(F)(F)F)cc2)nc2cc(Oc3ccnc(-c4ncc(C(F)(F)F)[nH]4)c3)ccc21 [ONC0005005, raf265 chir265] | 41.37% | –
33 | N#Cc1ccc(Cn2cncc2CN2CCN(c3cccc(Cl)c3)C(=O)C2)cc1 [ONC0000972, l778123 hydrochloride] | 78.78% | –
34 | C/C=C(\C)C(=O)O[C@H]1[C@H](OC(C)=O)[C@@]2(CO)C(CC1(C)C)C1=CCC3[C@@]4(C)CCC(O[C@@H]5O[C@H](C(=O)O)[C@@H](O[C@@H]6O[C@H](CO)[C@@H](O)[C@H](O)[C@H]6O)[C@H](O)[C@H]5O[C@@H]5O[C@H](CO)[C@@H](O)[C@H](O)[C@H]5O)[C@](C)(CO)C4CC[C@@]3(C)[C@]1(C)C[C@H]2O (some centres unmarked) [ONC0002310, escin] | 67.54% | –
35 | [2H]C([2H])([2H])C(=O)Nc1c(I)c(C(=O)O)c(I)c(C(=O)NC)c1I [ONC0002149, iothalamic acidd3] | 66.44% | –
36 | C[C@H](O[C@H]1OCCN(Cc2n[nH]c(=O)[nH]2)[C@H]1c1ccc(F)cc1)c1cc(C(F)(F)F)cc(C(F)(F)F)c1 [ONC0004612, aprepitant mk0869] | 34.22% | –
37 | CC(C(=O)O)c1ccc2c(c1)Cc1ccccc1-2 (centres unmarked) [ONC0003773, cicloprofen] | 135.8% | –
38 | Oc1ccc(-c2nc(-c3ccncc3)c(-c3ccc(F)cc3)[nH]2)cc1 [ONC0000026, sb202190] | 54.44% | –
39 | Oc1ccc(C2(c3ccccc3F)CCC(F)(F)CC2)cc1 [ONC0000174, ac186] | 93.25% | –
40 | COC(=O)N[C@H](C(=O)N1CC2(CC2)C[C@H]1c1ncc(-c2ccc3c(c2)C(F)(F)c2cc(-c4ccc5nc([C@@H]6[C@H]7CC[C@H](C7)N6C(=O)[C@@H](NC(=O)OC)C(C)C)[nH]c5c4)ccc2-3)[nH]1)C(C)C [ONC0001967, ledipasvir] | 73.81% | –
41 | CC(C)(C)c1ccc(C(=O)Nc2cn3cc(-n4ccnc4)ccc3n2)cc1 [ONC0000079, tcask10] | 88.09% | –
42 | NC(=O)C[C@H](N)C(=O)O [ONC0002130, lasparagine] | 76.47% | –
43 | O=C(O)CCn1c2c(c3ccccc31)C[C@H](NS(=O)(=O)c1ccc(F)cc1)CC2 [ONC0000918, ramatroban] | 93.57% | –
44 | CN(C)C/C=C/C(=O)Nc1cccc(C(=O)Nc2cccc(Nc3ncc(Cl)c(-c4c[nH]c5ccccc45)n3)c2)c1 [ONC0002061, thz2] | 66.57% | –

Row | Compound | % viability | % viability (Madurella mycetomatis metabolic activity at 2µM (%))
45 | CC(C)(C)c1ccc(-c2nc3c(N4CCN(Cc5ccc6nccnc6c5)CC4)cccc3[nH]2)cc1 [ONC0001828, way207024] | 97.56% | –
46 | CC/C(=C(\c1ccccc1)c1ccc(OCCN(C)C)cc1)c1ccccc1 [ONC0000595, tamoxifen citrate] | 106.5% | –
47 | C[C@@H](c1nc(-c2ccc(C#N)cc2)cs1)[C@](O)(Cn1cncn1)c1ccc(F)cc1F [Ravuconazole] | 0.9972% | –
48 | C=C(Nc1ccc(OCC)cc1)Nc1ccc(OCC)cc1 [ONC0005342, phenacaine] | 118.6% | –
49 | CN1CCC2=C(C1)c1ccccc1Cc1ccccc12 [ONC0005445, setiptiline] | 113.1% | –
50 | CCCCCCCCCCCCCCC[C@@H](O)[C@@H](N)CO [ONC0003442, dihydrosphingosine derythro] | 75.68% | –
51 | NC(N)=Nc1nc(CSCCC(N)=NS(N)(=O)=O)cs1 [ONC0003248, famotidine] | 89.34% | –
52 | COC[C@H](NC(=O)c1cnc(C)s1)C(=O)N[C@@H](COC)C(=O)N[C@@H](Cc1ccccc1)C(=O)C1(C)CO1 (some centres unmarked) [ONC0004389, oprozomib onx 0912] | 101.4% | –
53 | CC(CNC1CCCCC1)OC(=O)c1ccccc1 (centres unmarked) [ONC0002941, hexylcaine] | 55.94% | –
54 | Nc1ccn([C@@H]2O[C@@](CO)(CCl)[C@@H](O)[C@H]2F)c(=O)n1 [ONC0000939, als8112] | 44.91% | –
55 | N[C@H](Cc1cc(I)c(Oc2ccc(O)c(I)c2)c(I)c1)C(=O)O [ONC0003830, liothyronine] | 90.31% | –
56 | C[C@H](N)[C@H](O)c1cccc(O)c1 [ONC0003110, metaraminol bitartrate] | 76.38% | –
57 | O=C(Nc1nc(-c2cc(Cl)cs2)c(N2CCN(C3CCCCC3)CC2)s1)c1cnc(N2CCC(C(=O)O)CC2)c(Cl)c1 [ONC0002265, avatrombopag] | 50.97% | –
58 | CC(C)(C)c1ccc(S(=O)(=O)/C=C/C#N)cc1 [bay117085] | 1.843% | –
59 | N=C(N)c1ccc(/C=C/c2ccc(C(=N)N)cc2O)cc1 [ONC0003463, hydroxystilbamidine] | 43.6% | –
60 | CC1=NN(c2ccc(C)c(C)c2)C(=O)/C1=N/Nc1cccc(-c2cccc(C(=O)O)c2)c1O [ONC0004936, eltrombopag olamine] | 85.22% | –
61 | COC(=O)Nc1nc2ccc([S+]([O-])c3ccccc3)cc2[nH]1 (stereo not drawn) [ONC0004180, oxfendazole] | 72.44% | –
62 | Fc1cc(F)c2c(c1)[C@H]1C=CC[C@H]1C(c1cccnc1)N2 (mixture of isomers) [ONC0005186, golgicide a] | 78.39% | –
63 | CCS(=O)(=O)N1CCC[C@@H]2CN3CCc4cc(OC)ccc4[C@@H]3C[C@@H]21 [ONC0002617, rs79948] | 85.43% | –
64 | CSC[C@H](N)C(=O)O [ONC0003388, smethylcysteine] | 83.56% | –
65 | N#CC(c1ccccc1)(c1ccccc1)c1ccccc1Cl [ONC0000177, tram39] | 89.73% | –
